The record followed here is PubChem BioAssay (EPA / NIEHS).

Several values for one entry are separate records, joined by “and”; a condition that tells them apart may be missing. Equal values may be shown once. Inconclusive results are not listed. Some structures have more than one record in an assay (separate samples or runs), and their calls can disagree. Activity calls are given as the source filed them. How the source made its calls, unless noted: active means hit-call score of the fitted dose curve at least 0.9, where 1 is the maximum; inactive means score below 0.9.

Assay [1] has as its target Myc proto-oncogene protein (Homo sapiens) (UniProt P01106). Nature of the assay: ATG_Myc_CIS: Attagene CIS-FACTORIAL HepG2 Assay for human Myelocytomatosis (Myc) Proto-Oncogene Transcription Factor (AID 2282990). The following applies: HepG2, Attagene cis-reporter transcription factor activity; actives raise or lower the signal. In short, it runs like this:
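Read-out: fluorescent reporter mRNA fragments resolved by capillary electrophoresis after RT-PCR. Human HepG2 liver cells carried transfected cis-element reporter units and were dosed for 24 h. Gain or loss of signal fitted relative to DMSO baseline.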

Assay [2] in a line: ATG_NRF2_ARE_CIS: Attagene CIS-FACTORIAL HepG2 Assay for human Nuclear Factor Erythroid 2 Related Factor 2 (NFR2) response to Antioxidant Response Elements (ARE) (AID 2282992).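 On AC50: reporter mRNA level measured by RT-PCR and capillary electrophoresis fluorescence.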 The following applies: HepG2 Attagene ARE/NRF2 reporter, transcription factor activity; actives raise or lower the signal. In short, it runs like this:
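Transient MRTU transfection of HepG2; 24 h compound exposure; TriZol RNA, RT with oligo(dT), PCR, 6-FAM primer extension, HpaI cut, CE. Bidirectional fit vs DMSO.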

Assay [3] can be described thus: ATG_Oct_MLP_CIS: Attagene CIS-FACTORIAL HepG2 Assay for human Octamer-Binding Transcription Factor (Oct) (AID 2282993). The following applies: HepG2 Attagene cis-factorial Oct reporter, mRNA; actives raise or lower the signal. The essentials: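 Readout is reporter transcript level from RT-PCR with fluorescent primer extension and capillary electrophoresis, fitted in both directions against DMSO. Transfected HepG2 reporter units report endogenous factor activity after 24 h dosing.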

Assay [4] has as its target Cellular tumor antigen p53 (Homo sapiens) (UniProt P04637). The assay can be described thus: ATG_p53_CIS: Attagene CIS-FACTORIAL HepG2 Assay for human p53 Transcription Factor (AID 2282994). The following applies: HepG2 p53 cis-element reporter, Attagene mRNA; actives raise or lower the signal. The essentials:
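HepG2, transient MRTU transfection (cis promoter elements, endogenous TFs); 24 h dosing; RNA isolation, RT-PCR, 6-FAM primer extension, HpaI digest, CE fluorescence; bidirectional fit vs DMSO.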

The nature of assay [5]: BSK_3C_uPAR: BioMAP Diversity Plus: 3C Assay for Urokinase-type plasminogen activator receptor (uPAR) Biomarker Activity (AID 2282998). The following applies: BioMAP 3C HUVEC, uPAR biomarker ELISA; actives raise or lower the signal. The essentials:
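Cell-surface uPAR on HUVEC (3C system) read by ELISA at 24 h post-treatment, with DMSO as baseline and fitting in both directions. Parallel cultures stained with SRB to flag overt cytotoxicity.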

Assay [6] in a line: BSK_3C_VCAM1: BioMAP Diversity Plus: 3C Assay for Vascular cell adhesion molecule 1 (VCAM1) Biomarker Activity (AID 2282999). The following applies: BioMAP 3C HUVEC, VCAM1 ELISA, cytokine-stimulated; actives raise or lower the signal. The essentials: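 Human umbilical vein endothelial cells (3C system), biomarker read by ELISA 24 h after dosing; bidirectional fit against DMSO baseline. Cytotoxicity tracked by SRB total-protein staining in parallel cultures at biomarker time.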

Assay [7] in a line: BSK_4H_Eotaxin3: BioMAP Diversity Plus: 4H Assay for Eotaxin 3 Biomarker Activity (AID 2283000).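 On outcome: CCL26 protein level quantified by ELISA in parallel with SRB cytotoxicity check.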 The following applies: primary human endothelial cells (HUVEC); actives raise or lower the signal. The essentials:
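ELISA quantitation of CCL26 (Eotaxin-3) protein from chemically dosed human vascular endothelial cells at 24 h; increases and decreases both scored relative to DMSO-treated baseline.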

In assay [8] the target is human Peroxisome Proliferator-activated Receptor alpha (PPARa), PPARA (gene 5465) (UniProt Q07869). The assay can be described thus: ATG_PPARa_TRANS: Attagene TRANS-FACTORIAL HepG2 Assay for human Peroxisome Proliferator-activated Receptor alpha (PPARa) (AID 2283001; active means hit-call score of the fitted dose curve at least 0.9, where 1 is the maximum;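 on AC50: potency for gain of reporter signal over DMSO so agonist or activator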). In short, it runs like this: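 HepG2 cells transiently transfected with multiplexed GAL4-UAS reporters driven by exogenous chimeric NR-Gal4 proteins; reporter mRNA measured after 24 h dosing. Read-out by RT-PCR, 6-FAM labelling, HpaI digestion and capillary electrophoresis; gain of signal versus DMSO.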

The target of assay [9] is human Peroxisome Proliferator-activated Receptor delta (PPARd), PPARD (gene 5467) (UniProt Q03181). The assay can be described thus: ATG_PPARd_TRANS: Attagene TRANS-FACTORIAL HepG2 Assay for human Peroxisome Proliferator-activated Receptor delta (PPARd) (AID 2283002; active means hit-call score of the fitted dose curve at least 0.9, where 1 is the maximum). The essentials:
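Read-out: reporter mRNA induction, quantified by fluorescent RT-PCR products resolved by capillary electrophoresis. Human HepG2 liver cells carried transiently transfected Gal4-UAS reporter constructs with chimeric NR-Gal4 fusions. Cells were dosed for 24 h; DMSO served as baseline.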

Read-out in assay [10]: Intercellular Adhesion Molecule 1 (ICAM1), ICAM1 (gene 3383)
The assay can be described thus: BSK_3C_ICAM1: BioMAP Diversity Plus: 3C Assay for Intercellular Adhesion Molecule 1 (ICAM1) Biomarker Activity (AID 2283003). The following applies: primary human endothelial cells (HUVEC); actives raise or lower the signal. In short, it runs like this:
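ICAM-1 levels measured by ELISA after HUVEC cultures in the 3C system had been dosed for 24 h. Gain or loss of signal relative to DMSO was fitted in both directions.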

Assay [11] is described as follows: BSK_3C_Proliferation: Cell Proliferation Assessment in the BioMAP Diversity Plus: 3C Assay (AID 2283006).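 On AC50: potency may reflect either rise or fall in cell number versus DMSO.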 The following applies: primary human endothelial cells (HUVEC). The essentials: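 Read-out is total protein by SRB absorbance at 560 nm, taken as a proxy for relative cell number. Primary human umbilical vein endothelium cultured below confluence was dosed for 48 h, TCA-fixed and SRB-stained; curves were fitted bidirectionally versus DMSO.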

The target in assay [12] is Peroxisome proliferator-activated receptor gamma (Homo sapiens) (UniProt P37231). Nature of the assay: ATG_PPARg_TRANS: Attagene TRANS-FACTORIAL HepG2 Assay for human Peroxisome Proliferator-activated Receptor-gamma (PPARg) (AID 2283007; active means hit-call score of the fitted dose curve at least 0.9, where 1 is the maximum). The essentials: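 Chimeric NR-Gal4 transactivation is measured in transiently transfected HepG2 cells by reporter mRNA induction at 24 h. Detection uses RT-PCR with fluorescent labelling and capillary electrophoresis; DMSO defines baseline.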

The target of assay [13] is Nuclear receptor subfamily 1 group I member 2 (Homo sapiens) (UniProt O75469). Nature of the assay: ATG_PXR_TRANS: Attagene TRANS-FACTORIAL HepG2 Assay for human Pregnane X Receptor (PXR) (AID 2283008; active means hit-call score of the fitted dose curve at least 0.9, where 1 is the maximum). The essentials: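 Read-out is fluorescence of labelled reporter cDNA fragments separated by capillary electrophoresis after RT-PCR and HpaI digestion. Source: HepG2 cells carrying PXR-GAL4/UAS reporter constructs, treated 24 h; activity fitted upward relative to DMSO.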

Assay [14] has as its target human Retinoic Acid Receptor gamma (RARg), RARG (gene 5916) (UniProt P13631). The assay can be described thus: ATG_RARg_TRANS: Attagene TRANS-FACTORIAL HepG2 Assay for human Retinoic Acid Receptor gamma (RARg) (AID 2283009; active means hit-call score of the fitted dose curve at least 0.9, where 1 is the maximum). The essentials:
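Transient transfection of HepG2 with multi-reporter constructs, then 24 h chemical treatment. Total RNA isolated, reverse-transcribed, PCR-amplified, fluorescently labelled and resolved by capillary electrophoresis; activity scored as mRNA induction versus DMSO.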

A short description of assay [15]: BSK_3C_TissueFactor: BioMAP Diversity Plus: 3C Assay for Tissue Factor Biomarker Activity (AID 2282997). The following applies: BioMAP 3C HUVEC, tissue factor biomarker readout; actives raise or lower the signal. In short, it runs like this: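 Endothelial monolayers (human umbilical vein, primary) are dosed, incubated 24 h, and assayed for Tissue Factor by ELISA; DMSO serves as negative control for bidirectional fitting.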

The nature of assay [16]: ATG_NF_kB_CIS: Attagene CIS-FACTORIAL HepG2 Assay for human Nuclear Factor Kappa B (NF-kB) (AID 2282991). The following applies: HepG2 Attagene cis-factorial NF-kB reporter mRNA; actives raise or lower the signal. The essentials:
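DMSO served as negative control and baseline for bidirectional curve fitting. Transiently transfected HepG2 cells were dosed for 24 h, then reporter transcripts were measured by RT-PCR with capillary electrophoresis detection.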

In assay [17] the target is human Retinoic Acid Receptor beta (RARb), RARB (gene 5915) (UniProt P10826). The assay can be described thus: ATG_RARb_TRANS: Attagene TRANS-FACTORIAL HepG2 Assay for human Retinoic Acid Receptor beta (AID 2283004; active means hit-call score of the fitted dose curve at least 0.9, where 1 is the maximum). In short, it runs like this: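 Fluorescent capillary-electrophoresis detection of GAL4-UAS reporter mRNA defines the endpoint, with induction over DMSO-treated wells scored as activity. Transiently transfected human hepatoma HepG2 cells expressing exogenous NR–Gal4 proteins are exposed to test chemicals for 24 h.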

Assay [18] addresses Retinoic acid receptor alpha (Homo sapiens) (UniProt P10276). Nature of the assay: ATG_RARa_TRANS: Attagene TRANS-FACTORIAL HepG2 Assay for human Retinoic Acid Receptor alpha (RARa) (AID 2283005; active means hit-call score of the fitted dose curve at least 0.9, where 1 is the maximum). In short, it runs like this:
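HepG2 transiently transfected with multiplex GAL4-UAS reporter units including a human RARa–GAL4 chimera; 24 h compound exposure. Reporter mRNA quantified by RT-PCR, 6-FAM labeling and capillary electrophoresis; gain of signal versus DMSO.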

In assay [19] the target is human RAR-related Orphan Receptor gamma (RORg), RORC (gene 6097) (UniProt P51449). The assay can be described thus: ATG_RORg_TRANS: Attagene TRANS-FACTORIAL HepG2 Assay for human RAR-related Orphan Receptor gamma (RORg) (AID 2283011; active means hit-call score of the fitted dose curve at least 0.9, where 1 is the maximum). In short, it runs like this: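 Chimeric RORg-Gal4 transactivation in transfected HepG2; 24 h exposure; RT-PCR/capillary electrophoresis readout of reporter mRNA, DMSO baseline.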

The target in assay [20] is human RAR-related Orphan Receptor beta (RORb), RORB (gene 6096) (UniProt Q92753). Nature of the assay: ATG_RORb_TRANS: Attagene TRANS-FACTORIAL HepG2 Assay for human RAR-related Orphan Receptor beta (RORb) (AID 2283010; active means hit-call score of the fitted dose curve at least 0.9, where 1 is the maximum). The essentials: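 Readout is reporter-gene mRNA induction, detected as fluorescence after RT-PCR and capillary electrophoresis, fitted for gain of signal against DMSO controls. Transiently transfected HepG2 liver cells carrying GAL4-UAS reporter constructs were treated for 24 hours.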

Sequence of Myc proto-oncogene protein (Homo sapiens) (P01106 whole entry, looked up, the tested form may be a part): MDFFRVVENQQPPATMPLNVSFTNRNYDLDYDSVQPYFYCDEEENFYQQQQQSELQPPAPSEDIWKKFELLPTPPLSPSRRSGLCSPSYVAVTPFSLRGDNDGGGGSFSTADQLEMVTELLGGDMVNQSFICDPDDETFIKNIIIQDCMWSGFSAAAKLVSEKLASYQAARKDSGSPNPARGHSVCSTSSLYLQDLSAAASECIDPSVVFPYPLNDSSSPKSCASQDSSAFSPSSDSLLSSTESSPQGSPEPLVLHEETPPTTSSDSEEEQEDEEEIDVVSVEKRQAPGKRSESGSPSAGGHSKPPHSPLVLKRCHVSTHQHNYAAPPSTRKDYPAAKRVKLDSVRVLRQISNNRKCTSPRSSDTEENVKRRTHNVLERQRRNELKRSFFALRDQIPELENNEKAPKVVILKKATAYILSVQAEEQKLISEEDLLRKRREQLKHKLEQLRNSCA
Sequence of human Peroxisome Proliferator-activated Receptor delta (PPARd), PPARD (gene 5467) (Q03181 whole entry, looked up, the tested form may be a part): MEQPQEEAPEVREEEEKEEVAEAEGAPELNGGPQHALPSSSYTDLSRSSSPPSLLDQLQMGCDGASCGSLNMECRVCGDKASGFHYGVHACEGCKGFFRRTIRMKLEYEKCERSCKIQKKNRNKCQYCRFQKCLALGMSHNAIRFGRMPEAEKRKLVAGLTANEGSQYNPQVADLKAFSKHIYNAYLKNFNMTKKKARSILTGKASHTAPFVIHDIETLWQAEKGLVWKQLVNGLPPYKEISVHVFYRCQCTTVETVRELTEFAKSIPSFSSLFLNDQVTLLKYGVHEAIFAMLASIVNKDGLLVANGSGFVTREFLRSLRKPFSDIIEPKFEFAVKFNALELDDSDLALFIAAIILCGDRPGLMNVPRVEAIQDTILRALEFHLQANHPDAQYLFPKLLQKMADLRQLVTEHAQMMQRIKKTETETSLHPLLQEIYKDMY
Sequence of human RAR-related Orphan Receptor gamma (RORg), RORC (gene 6097) (P51449 whole entry, looked up, the tested form may be a part): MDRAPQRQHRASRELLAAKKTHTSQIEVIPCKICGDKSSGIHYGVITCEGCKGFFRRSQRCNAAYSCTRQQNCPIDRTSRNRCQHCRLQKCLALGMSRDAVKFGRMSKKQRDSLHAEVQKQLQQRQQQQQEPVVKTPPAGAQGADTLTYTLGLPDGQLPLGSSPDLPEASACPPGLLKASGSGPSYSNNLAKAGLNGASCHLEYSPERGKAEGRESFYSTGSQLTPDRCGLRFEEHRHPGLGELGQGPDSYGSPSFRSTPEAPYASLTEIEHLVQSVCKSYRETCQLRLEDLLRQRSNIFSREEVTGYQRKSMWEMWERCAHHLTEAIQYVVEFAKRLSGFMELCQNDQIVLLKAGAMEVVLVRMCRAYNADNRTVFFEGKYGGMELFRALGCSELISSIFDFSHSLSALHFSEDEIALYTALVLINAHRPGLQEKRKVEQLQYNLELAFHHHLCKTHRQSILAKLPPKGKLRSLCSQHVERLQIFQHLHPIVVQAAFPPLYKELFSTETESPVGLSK
Sequence of Retinoic acid receptor alpha (Homo sapiens) (P10276 whole entry, looked up, the tested form may be a part): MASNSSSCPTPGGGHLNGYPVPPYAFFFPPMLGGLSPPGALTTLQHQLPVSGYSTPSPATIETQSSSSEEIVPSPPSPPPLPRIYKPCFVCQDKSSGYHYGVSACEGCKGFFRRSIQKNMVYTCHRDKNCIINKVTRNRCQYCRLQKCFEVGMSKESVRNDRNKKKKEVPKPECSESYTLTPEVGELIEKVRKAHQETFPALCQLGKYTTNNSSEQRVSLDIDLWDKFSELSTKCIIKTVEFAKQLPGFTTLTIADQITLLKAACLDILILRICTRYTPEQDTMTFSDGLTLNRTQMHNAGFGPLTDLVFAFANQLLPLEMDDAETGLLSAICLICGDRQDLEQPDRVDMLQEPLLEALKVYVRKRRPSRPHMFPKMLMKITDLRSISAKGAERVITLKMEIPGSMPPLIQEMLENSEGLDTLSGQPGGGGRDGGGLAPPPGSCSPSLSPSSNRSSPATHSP
Sequence of human Retinoic Acid Receptor gamma (RARg), RARG (gene 5916) (P13631 whole entry, looked up): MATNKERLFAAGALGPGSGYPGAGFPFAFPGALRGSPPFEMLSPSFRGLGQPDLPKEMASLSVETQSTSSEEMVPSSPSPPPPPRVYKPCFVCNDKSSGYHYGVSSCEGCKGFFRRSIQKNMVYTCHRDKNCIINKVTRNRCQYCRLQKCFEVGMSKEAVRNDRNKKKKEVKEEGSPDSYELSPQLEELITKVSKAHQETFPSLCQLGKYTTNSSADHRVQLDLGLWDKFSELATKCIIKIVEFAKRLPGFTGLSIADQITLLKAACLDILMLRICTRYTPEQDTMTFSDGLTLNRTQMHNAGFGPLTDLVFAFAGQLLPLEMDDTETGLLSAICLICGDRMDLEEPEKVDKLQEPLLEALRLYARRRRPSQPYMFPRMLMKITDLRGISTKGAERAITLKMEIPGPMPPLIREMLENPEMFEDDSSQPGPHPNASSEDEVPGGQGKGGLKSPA
Sequence of human Peroxisome Proliferator-activated Receptor alpha (PPARa), PPARA (gene 5465) (Q07869 whole entry, looked up, the tested form may be a part): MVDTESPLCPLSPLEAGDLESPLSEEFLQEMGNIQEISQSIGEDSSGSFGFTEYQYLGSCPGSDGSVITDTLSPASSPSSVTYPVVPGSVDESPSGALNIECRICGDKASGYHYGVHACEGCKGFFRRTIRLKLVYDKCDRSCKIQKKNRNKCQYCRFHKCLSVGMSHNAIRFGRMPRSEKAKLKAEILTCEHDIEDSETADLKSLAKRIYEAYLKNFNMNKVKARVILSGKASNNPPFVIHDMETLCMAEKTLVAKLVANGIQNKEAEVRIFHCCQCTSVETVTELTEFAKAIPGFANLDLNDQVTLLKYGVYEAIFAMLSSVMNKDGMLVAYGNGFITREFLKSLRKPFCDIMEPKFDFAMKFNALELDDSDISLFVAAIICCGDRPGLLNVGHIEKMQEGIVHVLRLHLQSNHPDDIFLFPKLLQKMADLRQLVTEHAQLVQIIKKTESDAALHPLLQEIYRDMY
Sequence of Peroxisome proliferator-activated receptor gamma (Homo sapiens) (P37231 whole entry, looked up, the tested form may be a part): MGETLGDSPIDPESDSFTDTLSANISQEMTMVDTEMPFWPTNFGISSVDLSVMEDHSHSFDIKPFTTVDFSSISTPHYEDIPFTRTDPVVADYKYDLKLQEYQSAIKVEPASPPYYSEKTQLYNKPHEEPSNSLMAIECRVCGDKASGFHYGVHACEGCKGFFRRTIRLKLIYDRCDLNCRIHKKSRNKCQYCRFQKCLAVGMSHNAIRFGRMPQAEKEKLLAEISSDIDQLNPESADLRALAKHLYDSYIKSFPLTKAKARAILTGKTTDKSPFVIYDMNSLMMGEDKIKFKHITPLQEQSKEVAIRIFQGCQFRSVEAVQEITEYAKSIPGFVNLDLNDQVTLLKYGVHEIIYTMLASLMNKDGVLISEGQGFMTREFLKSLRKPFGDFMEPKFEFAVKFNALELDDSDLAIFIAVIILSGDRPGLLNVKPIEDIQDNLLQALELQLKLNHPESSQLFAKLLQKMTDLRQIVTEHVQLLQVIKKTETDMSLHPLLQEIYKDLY
Sequence of Cellular tumor antigen p53 (Homo sapiens) (P04637 whole entry, looked up): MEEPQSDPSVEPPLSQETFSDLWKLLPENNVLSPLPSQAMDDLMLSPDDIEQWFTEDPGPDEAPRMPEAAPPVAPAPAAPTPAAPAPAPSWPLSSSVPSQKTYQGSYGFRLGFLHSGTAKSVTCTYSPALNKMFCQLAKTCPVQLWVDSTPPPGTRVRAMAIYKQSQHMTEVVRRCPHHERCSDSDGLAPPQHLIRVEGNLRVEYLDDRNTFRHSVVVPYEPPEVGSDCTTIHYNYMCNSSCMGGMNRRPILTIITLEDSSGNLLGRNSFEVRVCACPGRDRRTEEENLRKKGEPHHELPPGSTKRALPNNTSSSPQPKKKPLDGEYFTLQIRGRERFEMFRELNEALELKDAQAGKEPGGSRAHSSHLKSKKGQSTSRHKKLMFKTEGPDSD
Sequence of human Retinoic Acid Receptor beta (RARb), RARB (gene 5915) (P10826 whole entry, looked up, the tested form may be a part): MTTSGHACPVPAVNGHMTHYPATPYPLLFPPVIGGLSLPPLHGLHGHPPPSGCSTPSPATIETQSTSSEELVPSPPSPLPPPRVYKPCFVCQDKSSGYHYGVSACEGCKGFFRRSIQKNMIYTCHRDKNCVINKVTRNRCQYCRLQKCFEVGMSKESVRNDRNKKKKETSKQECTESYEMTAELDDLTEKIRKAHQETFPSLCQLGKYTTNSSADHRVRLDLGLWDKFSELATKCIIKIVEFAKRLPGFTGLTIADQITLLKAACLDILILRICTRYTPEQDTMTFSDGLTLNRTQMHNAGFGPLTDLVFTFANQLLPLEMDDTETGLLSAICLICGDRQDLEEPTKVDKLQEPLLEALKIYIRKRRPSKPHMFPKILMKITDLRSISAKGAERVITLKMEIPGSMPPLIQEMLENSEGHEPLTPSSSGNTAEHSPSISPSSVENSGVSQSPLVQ
Sequence of Nuclear receptor subfamily 1 group I member 2 (Homo sapiens) (O75469 whole entry, looked up, the tested form may be a part): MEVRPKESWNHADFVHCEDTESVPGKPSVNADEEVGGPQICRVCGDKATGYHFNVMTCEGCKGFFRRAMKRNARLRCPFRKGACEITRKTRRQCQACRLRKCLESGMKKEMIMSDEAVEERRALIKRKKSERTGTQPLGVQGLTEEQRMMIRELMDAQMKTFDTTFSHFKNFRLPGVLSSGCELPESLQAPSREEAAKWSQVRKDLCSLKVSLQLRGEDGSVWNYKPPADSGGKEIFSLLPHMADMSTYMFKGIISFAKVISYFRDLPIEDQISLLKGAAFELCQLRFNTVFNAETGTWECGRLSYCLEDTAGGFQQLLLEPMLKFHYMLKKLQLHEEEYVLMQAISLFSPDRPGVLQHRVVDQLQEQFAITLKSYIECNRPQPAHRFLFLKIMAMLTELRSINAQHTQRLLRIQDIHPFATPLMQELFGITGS

On to `CC(=O)[C@H]1CC[C@H]2[C@@H]3CCC4=CC(=O)CC[C@]4(C)[C@H]3CC[C@]12C`, for which the molecule was classed as inactive in assay [1], in assay [2], in assay [3], in assay [4], in [6] and in assay [8]. The outcome in [9], in assay [10] and in assay [12] was inactive. For the same molecule, the AC50 was 33.4 µM (active) and 16.3 µM (active) in assay [2]; 5.32 µM (active) in [5]; 25.9 µM (active) in assay [7]; 136 µM (active) in assay [9]; 3.36 µM (active) in assay [11]; 2.54 µM (active) [middle of 4 runs] in assay [13].

Turning to `CSC(=O)c1cccc2nnsc12`, the outcome in assay [1], in assay [2], in assay [3], in [4], in [5] and in assay [6] was inactive. In addition, the result in assay [7], in assay [8], in [10], in assay [11], in [12] and in [14] was inactive.

`COC(=O)CSc1cc(N=c2sc(=O)n3n2CCCC3)c(F)cc1Cl`: the outcome in [1], in assay [3], in assay [4], in [15], in [5] and in assay [6] was inactive. The outcome in assay [7], in [8], in assay [10], in assay [11] and in [13] was inactive. For the same molecule, the AC50 in assay [2] was 27.2 µM (active); in assay [12], 27.4 µM (active).

`CCCCOCCOCCOCc1cc2c(cc1CCC)OCO2`: the molecule was called inactive in assay [1], in assay [16], in assay [3], in assay [5], in assay [6] and in assay [7]. The outcome in assay [8], in [9], in assay [10], in assay [17], in assay [18] and in assay [14] was inactive. Also, the result in assay [19] was inactive. Moreover, the concentration at half-maximal activity (AC50) in assay [2] is 7.81 µM (active); in assay [11], 24 µM (active); in assay [12], 16.9 µM (active); in assay [13], 13.3 µM (active).

Turning to `Cc1nn(C)c(Oc2ccccc2)c1C=NOCc1ccc(C(=O)OC(C)(C)C)cc1`, the molecule was called inactive in assay [1], in [4], in assay [15], in assay [7], in [8] and in [9]. Further, the outcome in [10], in assay [17], in [18], in assay [13], in assay [14] and in [20] was inactive. Besides, the result in [19] was inactive. Also, the AC50 was 0.0249 µM (active) in [2]; 40.1 nM (active) in assay [3]; 7.77 µM (active) in assay [5]; 32.5 µM (active) in assay [6]; 7.65 µM (active) in [11]; 1.88 µM (active) in assay [12].

In the case of `CN(C)C(=O)Nc1ccc(Cl)c(Cl)c1`, the result in assay [1], in [4], in assay [5], in [6], in [7] and in assay [8] was inactive. In addition, the result in assay [9], in assay [10], in [17], in assay [18], in [11] and in assay [12] was inactive. For the same molecule, the outcome in assay [13], in assay [14], in assay [20] and in [19] was inactive. Further, the concentration at half-maximal activity (AC50) in [2] is 23.6 µM (active) and 13.1 µM (active); in assay [3], 146 µM (active) and 30.3 µM (active); in [8] it was 15 µM (active); in assay [13] it was 6.84 µM (active).

As for `CCCCC(CC)COC(=O)c1ccccc1C(=O)O` (centres undefined), the outcome in assay [1], in assay [3], in [4], in assay [5], in assay [6] and in assay [7] was inactive. The outcome in [8], in assay [9], in assay [10], in assay [11], in [13] and in assay [19] was inactive. For the same molecule, the concentration at half-maximal activity (AC50) in assay [2] was 21.9 µM (active).
